{
  "source": "PubChem BioAssay AID504534",
  "about": "(National Center for Advancing Translational Sciences (NCATS), 2011)",
  "note": "Records with an inconclusive call do not appear. Unmarked numbers belong to inactive results. Active and inactive are the calls of the source. Calls follow the shape of the dose curve; as a rule, active = well fitted curve in the direction sought with a large enough effect; inconclusive = small, poorly fitted or top-dose-only effect, or another doubt; inactive = no such curve, though single readings can be large or run the other way.",
  "data": [
    {"test": "Secondary Assay for Inhibitors of Human Cdc-like kinase 4 (Clk4): HEK-293 Cell Viability Assay;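 also: % of control where 0% means no effect; cytotoxic hits lower the ATP light signal so activity reflects loss of viability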", "conditions": "HEK-293 viability, ATP luminescence (CellTiter-Glo), 24/48 h; series mostly up to 46.1 µM; activity change, negative = cytotoxicity: at the top concentration", "procedure": "NIH Molecular Libraries Probe Production Centers Network [MLPCN] NIH Chemical Genomics Center [NCGC] MLPCN Grant: 1R03MH084827-01 Assay Submitter (PI): Tom Misteli NCGC Assay Overview: Cytotoxicity of the active compounds in the Clk4 screens was assessed using the CellTiter-Glo Luminescent Cell Viability Assay kit (Promega, USA) in the HEK-293 (ATCC) cell line. CellTiter-Glo measures the intracellular ATP present in metabolically active cells using Ultra-Glo as the luciferase to detect ATP levels. In brief, the luciferase in the buffer catalyzes the oxidation of luciferin to oxyluciferin and light which is dependent on ATP. […] Wells treated with various concentrations of cycloheximide (Sigma) and DMSO, and wells with media alone were used as positive and negative controls, respectively. […] [1] http://www.promega.com/tbs/tb288/tb288.pdf\nNCGC Assay Protocol Summary: HEK-293 cells were grown in a flask up to 80% confluence. Cells were trypsinized, washed, and resuspended in MEM Eagle + 10% FBS + 1% pen-strep media at a concentration of 120 cells/uL. Five uL/well of cell solution was dispensed into a 1536-well assay plates (Greiner, solid white medium-binding plates) with Aurora Discovery BioRAPTR Flying Reagent Dispenser (FRD; Beckton-Dickenson). Cells were pre-incubated at 37 degree Celsius, 5% CO2 for four hours. Compound and control solutions (23nL) were then transferred to the assay plate using the Kalypsys 1536-pin tool. Assay plates were re- incubated at 37 degree Celsius, 5% CO2. After 24 or 48 hours, five uL of CellTiter Glo detection reagent was added. Luminescence signal was read with Perkin Elmer ViewLux plate reader after 30 min room temperature incubation.", "units": {"activity change, negative = cytotoxicity": "%"}, "values": [
      {"smiles": "Cn1ccc2cc(-c3ccc4ncnc(NCc5cccc(F)c5)c4c3)ccc21", "activity change, negative = cytotoxicity": -28.4},
      {"smiles": "C#Cc1cccc(Nc2ncnc3cc(OCCOC)c(OCCOC)cc23)c1", "activity change, negative = cytotoxicity": -11.6},
      {"smiles": "Clc1cccc(-c2ccc3ncnc(NCc4ccc5c(c4)OCO5)c3c2)c1", "activity change, negative = cytotoxicity": -13.9},
      {"smiles": "Cc1csc(CNc2ncnc3ccc(-c4ccc5c(ccn5C)c4)cc23)c1", "activity change, negative = cytotoxicity": -23.1},
      {"smiles": "COc1cccc(-c2ccc3ncnc(NCc4cccc(C)c4)c3c2)c1", "activity change, negative = cytotoxicity": 7.31},
      {"smiles": "Cn1ccc2cc(-c3ccc4ncnc(NCc5ccc6c(c5)OCO6)c4c3)ccc21", "activity change, negative = cytotoxicity": -17.8},
      {"smiles": "CCN(Cc1cccs1)c1ncnc2ccc(-c3ccc4c(c3)OCO4)cc12", "activity change, negative = cytotoxicity": -18.8},
      {"smiles": "Cn1ccc2cc(-c3ccc4ncnc(NCc5cccs5)c4c3)ccc21", "activity change, negative = cytotoxicity": -25.3},
      {"smiles": "c1csc(CCNc2ncnc3ccc(-c4ccc5c(c4)OCO5)cc23)c1", "activity change, negative = cytotoxicity": 8.3},
      {"smiles": "CN(CC1CCCO1)c1ncnc2ccc(-c3ccc4c(c3)OCO4)cc12", "note": "(stereo not given)", "activity change, negative = cytotoxicity": -9.72},
      {"smiles": "CN(CCc1ccco1)c1ncnc2ccc(-c3ccc4c(c3)OCO4)cc12", "activity change, negative = cytotoxicity": -16.2},
      {"smiles": "c1csc(CNc2ncnc3ccc(-c4ccc5c(c4)OCO5)cc23)c1", "Potency": "inactive"},
      {"smiles": "Cc1ccc(CNc2ncnc3ccc(-c4ccc(C(=O)O)o4)cc23)o1", "activity change, negative = cytotoxicity": -11.4},
      {"smiles": "Fc1c(-c2ccc3ncnc(NCc4cccs4)c3c2)ccc2c1OCO2", "activity change, negative = cytotoxicity": -2.4},
      {"smiles": "CCNC(=O)c1ccc(-c2ccc3ncnc(NCc4nccs4)c3c2)o1", "activity change, negative = cytotoxicity": -4.27},
      {"smiles": "CN1CCCC1CCNc1ncnc2ccc(-c3ccc4c(c3)OCO4)cc12", "note": "(stereo not given)", "activity change, negative = cytotoxicity": -13.2},
      {"smiles": "Cc1cccc(CNc2ncnc3ccc(-c4cccc(C)c4)cc23)c1", "activity change, negative = cytotoxicity": -2.85},
      {"smiles": "Cc1csc(CNc2ncnc3ccc(-c4cccnc4)cc23)c1", "activity change, negative = cytotoxicity": 0.236},
      {"smiles": "Cc1cccc(-c2ccc3ncnc(NCc4cc(C)cs4)c3c2)c1", "activity change, negative = cytotoxicity": -15.7},
      {"smiles": "CS(=O)(=O)CCNCc1ccc(-c2ccc3ncnc(Nc4ccc(OCc5cccc(F)c5)c(Cl)c4)c3c2)o1", "activity change, negative = cytotoxicity": 4.65},
      {"smiles": "Cc1ccc(CN(C)c2ncnc3ccc(-c4ccc(CO)n4C)cc23)o1", "activity change, negative = cytotoxicity": -21.2},
      {"smiles": "Cc1occc1-c1ccc2ncnc(NCCc3cnc[nH]3)c2c1", "activity change, negative = cytotoxicity": -16.7},
      {"smiles": "CC(O)c1ccc(-c2ccc3ncnc(NCCc4cnc[nH]4)c3c2)o1", "note": "(stereo not given)", "activity change, negative = cytotoxicity": -4.9},
      {"smiles": "Cc1ccc(CN(C)c2ncnc3ccc(-c4ccc(C(=O)O)o4)cc23)o1", "activity change, negative = cytotoxicity": -15.1},
      {"smiles": "c1cncc(-c2ccc3ncnc(NCc4ccc5c(c4)OCO5)c3c2)c1", "activity change, negative = cytotoxicity": 3.84},
      {"smiles": "Cc1occc1CNc1ncnc2ccc(-c3ccc4c(c3)OCO4)cc12", "activity change, negative = cytotoxicity": -20.2},
      {"smiles": "Cc1ccc(CNc2ncnc3ccc(-c4ccoc4C)cc23)o1", "activity change, negative = cytotoxicity": -14.1},
      {"smiles": "c1nc(NCc2ccc3c(c2)OCO3)c2cc(-c3ccoc3)ccc2n1", "activity change, negative = cytotoxicity": -9.32},
      {"smiles": "CN(CC(=O)O)c1ncnc2ccc(-c3ccc4c(c3)OCO4)cc12", "activity change, negative = cytotoxicity": -7.63},
      {"smiles": "CN(C)CCCNc1ncnc2ccc(-c3ccc4c(c3)OCO4)cc12", "activity change, negative = cytotoxicity": -0.0763},
      {"smiles": "O=C(O)c1ccc(-c2ccc3ncnc(N4CCOCC4)c3c2)o1", "activity change, negative = cytotoxicity": 3.54},
      {"smiles": "O=Cc1ccc(-c2ccc3ncnc(NCc4cccs4)c3c2)o1", "activity change, negative = cytotoxicity": -5.69},
      {"smiles": "Cn1cnc(CCNc2ncnc3ccc(-c4ccc5c(c4)OCO5)cc23)c1", "activity change, negative = cytotoxicity": 1.14},
      {"smiles": "Cc1nc(C)c(-c2ccc3ncnc(NCc4ncc[nH]4)c3c2)s1", "activity change, negative = cytotoxicity": -19.3},
      {"smiles": "Cc1nc(C(C)N(C)c2ncnc3ccc(-c4ccc5c(c4)OCO5)cc23)cs1", "note": "(stereo not given)", "activity change, negative = cytotoxicity": -12.7},
      {"smiles": "CCOC(=O)c1ccc(-c2ccc3ncnc(NCc4csc(C)n4)c3c2)o1", "activity change, negative = cytotoxicity": -8.57},
      {"smiles": "Cc1csc(CNc2ncnc3ccc(-c4ccc5c(c4)OCCO5)cc23)c1", "activity change, negative = cytotoxicity": -15.6},
      {"smiles": "Cc1ccsc1CN(C)c1ncnc2ccc(-c3ccc(COC(=O)N(C)C)o3)cc12", "activity change, negative = cytotoxicity": -11.5},
      {"smiles": "CN(Cc1ccco1)c1ncnc2ccc(-c3ccoc3)cc12", "activity change, negative = cytotoxicity": -9.24},
      {"smiles": "Cc1nc(CNc2ncnc3ccc(-c4ccoc4C)cc23)cs1", "activity change, negative = cytotoxicity": -29.3}
    ]}
  ]
}
